Neddylation inh – cullin neddylation inhibition; P61081+Q13564; TR-FRET cullin neddylation, biochemical; inhibition, % at 25 µM; 360,000 compounds, 0.58% hits; AID 651699; in the data active means inhibition above about 36%
SUMO1-SIM PPI – alters human SUMO1 binding to SIM partners; SUMO1 binding to a labelled peptide, TR-FRET, 1 h; 360,000 compounds, 0.33% hits; inhibition, % at 20 µM; P63165; in the data active means inhibition above about 37%
Rin1-Abl PPI inh – blocks binding of human Rin1 to Abl; P00519+Q13671; TR-FRET Rin1/Abl binding, biochemical; inhibition, % at 7.35 µM; 360,000 compounds, 0.4% hits; AID 588664; in the data active means inhibition above about 5%, passing the limit was not always enough
ATG4B inhibitor – inhibitors of human ATG4B cysteine protease; Q9Y4P1; ATG4B cleavage of LC3-PLA2, NBD-HPC fluorescence, 1 h; inhibition, % at 8.33 µM; 340,000 compounds, 0.51% hits
Neddyl conf – cullin neddylation inhibition, confirmation; shares compounds with Neddylation inh; TR-FRET cullin neddylation biochemical assay; calls only at 25 µM; 1,800 compounds, 13% hits;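 further: neddylation substrate is the cullin 1 ring ligase complex with SKP2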
Hits are given with their value; - = inactive; . = no result given; + = active, no number. Compounds with a hit are over-represented: about 1.7% of the library has one in this group of screens. Unless noted, no stated cut-off is given here; in the data, active means inhibition above about 40%; inactive means the rest.

SMILES	Neddylation inh	SUMO1-SIM PPI	Rin1-Abl PPI inh	ATG4B inhibitor	Neddyl conf
Cc1cccc(NS(=O)(=O)c2ccc(C3CCCCC3)cc2)n1	38	-	-	-	-
CC(=O)Nc1cncc(-c2ccccc2C(C)=O)n1	-	-	-	.	.
CC(/C=N/n1c(-c2ccccn2)n[nH]c1=S)=C\c1ccccc1	-	-	-	-	.
COc1ccc(-c2cn3cccnc3n2)cc1NC(=O)c1cccs1	55	-	-	-	+
CC1CCCCC1NC(=O)c1c(O)nc2ccccn2c1=O (centres undefined)	40	-	-	-	-
Cc1cc(/C=C(\C#N)C(=O)OCC(=O)NC(=O)NC(C)(C)C)c(C)n1CCC(C)C	40	-	-	-	-
O=c1[nH]cnc2nn(-c3ccccc3)nc12	.	-	-	-	.
CC(NC(=O)c1ccc(Cl)c(S(=O)(=O)NC2CC2)c1)c1ccco1 (centres undefined)	-	-	-	.	.
CC(=O)NC(c1ccc(F)c(F)c1)c1nc(-c2cccs2)cs1 (centres undefined)	-	-	-	.	.
O=C(Nc1ccc2oc(-c3cccnc3)nc2c1)c1ccc(Br)o1	-	38	-	-	.
CCOC(=O)c1[nH]c2ccc(F)cc2c1NC(=O)CN1CCN(C/C=C/c2ccccc2)CC1	42	-	-	-	-
COc1ccc(NC(=O)c2ccc(-c3ccc(C(C)=O)cc3)o2)cn1	38	-	-	-	-
O=C(N/N=C1\CC2CC=CC12)c1ccc(COc2ccccc2)cc1 (centres undefined)	-	-	-	-	.
C[C@H]1CN([C@@H](C)CO)C(=O)c2cc(C#Cc3ccccn3)cnc2O[C@@H]1CN(C)Cc1ccccc1	-	-	-	.	.
COc1ccc2oc(C(=O)OCC(=O)Nc3ccc(NC(C)=O)cc3)c(C)c2c1	-	-	-	-	.
OC[C@@H]1CN(C2CCCC2)C[C@H](n2cnc3c(NC4CC4)ncnc32)O1	-	-	-	.	.
Cc1cc(Cl)ccc1C(O)c1ncc(-c2ccc(F)cc2)[nH]1 (centres undefined)	-	-	-	.	.
CCN(Cc1ccccc1)c1cc2c(c3c1ccn3C)C1CCC2C1 (centres undefined)	-	-	-	.	.
CCOC(=O)C1(C)CCN1C(=O)c1cccc(C#N)c1 (centres undefined)	-	-	-	.	.
Clc1ccc(-c2nc3ccc(Br)cn3c2Cc2ccsc2)cc1	-	-	-	.	.
CS(=O)(=O)N1CCN(c2ccc(C(=O)N3CCOCC3)cc2[N+](=O)[O-])CC1	-	-	-	-	.
Cc1cc(C)nc(-n2nc(C)c3c(C(=O)O)cc(-c4cccc(Br)c4)nc32)n1	40	-	-	-	-
Cc1cccc(OCC(=O)Nc2cc(S(=O)(=O)N3CCOCC3)ccc2N2CCCC2)c1C	-	-	-	-	.
Cc1cc(F)ccc1S(=O)(=O)Nc1ccccc1C(=O)NCc1ccccn1	45	-	-	-	-
Cc1ccc(C2CC(c3cccs3)=NN2C(=O)CCl)cc1 (centres undefined)	.	-	-	-	.
SMILES	Neddylation inh	SUMO1-SIM PPI	Rin1-Abl PPI inh	ATG4B inhibitor	Neddyl conf
O=C(c1ccc(Cl)cc1Cl)N1CCN(c2ccc(N3CCOCC3)nn2)CC1	52	-	-	-	.
Nc1nc2ccccc2cc1C(=O)NCCCCc1ccccc1	.	-	.	.	.
Cc1cc(C)n2nc(-c3cnn(C)c3C(F)(F)F)cc2n1	42	-	-	-	+
O=C(COc1ccccc1)NCC1CCCO1 (centres undefined)	-	-	-	-	.
CC(C)Sc1nnc(-c2ccc(S(=O)(=O)N3CCOCC3)cc2)n1C	44	-	-	-	-
O=C(Nc1ccc2c(c1)C(=O)NC2=O)c1ccc(S(=O)(=O)N2CCCC2)cc1	37	-	-	-	-
CC(=O)OC[C@@H]1CN(Cc2ccccc2)C[C@H](n2cnc3c(N4CCOCC4)ncnc32)O1	-	-	-	.	.
C/C(=N\NC(=O)c1nnn(-c2nonc2N)c1CN1CCCCC1)c1ccccc1O	40.7	-	-	-	.
Cn1c(=O)c2c(nc(N/N=C/c3ccc(OC(=O)c4ccco4)cc3)n2Cc2ccccc2Cl)n(C)c1=O	44	-	-	-	-
CCN(CC)S(=O)(=O)c1ccc(N2CCOCC2)c(NC(=O)COc2ccccc2)c1	-	-	-	-	.
Cn1cccc1Cc1nnc(SCC(=O)Nc2nccs2)n1CCc1ccccc1	-	-	-	-	.
COc1cccc(CN2CCC2(C)C(=O)NCc2cccc(C(F)(F)F)c2)c1OC (centres undefined)	-	-	-	.	.
CC1(C(=O)Nc2ccc3c(c2)OCO3)Cc2c(-c3ccc4c(c3)OCO4)ccnc2O1 (centres undefined)	-	-	-	.	.

High-throughput results (PubChem)
